From PubChem BioAssay
Sampled rows, rich in hits. Any-hit rate of the full collection: about 3.8%.
ATXN viability = viability counter-screen for ATXN expression inhibitors; actives 0.49% (n = 400,000); Potency, µM (top dose mostly 56.7 µM), most hits filed as cytotoxic; S2 cells (HEK-293 line with an ATXN2-luciferase reporter) viability, CellTiter-Fluor protease fluorescence, 24 h; note: nearly all actives have a fitted effect of over 40% in size
ATXN2 expr inh = reduces ATXN2 reporter expression in HEK-293 cells | HEK-293 ATXN2-luciferase reporter, luminescence, 24 h | Potency, µM (series often up to 57 µM), hits mostly inhibitors | actives 0.72% (n = 360,000) | AID 1745845; note: nearly all actives have a fitted effect of over 55% in size
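ATXN2-luciferase reporter cells (luciferase flanked by upstream and downstream ATXN2 gene portions) were treated 24 h at 37 °C with compounds at up to 57 uM. SteadyGlo luminescence gave expression; GF-AFC fluorescence gave viability.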
HT1080NT lethal = kills 2HG-producing HT-1080-NT fibrosarcoma cells; Potency, µM (titrated, usually from 46.1 µM), usual class: cytotoxic; HT-1080-NT fibrosarcoma viability, CellTiter-Glo ATP luminescence, 48 h; actives 1.6% (n = 360,000); AID 686970;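 note: NT is the 2HG producing partner of a matched IDH1 knockdown line; nearly all actives have a fitted effect of over 55% in size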
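Luminescent CellTiter-Glo readout after 48 hours of compound exposure at 37 degrees C defined viability of HT-1080-NT cells. Activity was normalized to DMSO wells and cell-free media wells; concentration-response curves were fitted and assigned curve classes.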
TGFb inhibitor = inhibitors of TGF-b signaling | AID 588855 | actives 1.2% (n = 410,000) | HepG2 CAGA-GFP TGF-b/SMAD3 reporter, GFP fluorescence, 18 h; TGF-beta stimulated, 500 pg/mL final | Potency, µM (highest dose often 46.1 µM), hits mostly inhibitors; note: nearly all actives have a fitted effect of over 65% in size
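GFP signal (ex488/em500-530) from TGF-beta-stimulated HEPG2 CAGA-GFP cells, 500 pg/mL final, 18 h at 37 degrees C in DMEM plus 1% FBS, normalized to unstimulated and DMSO-stimulated controls.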
HepG2 tox = counter-screen for TGF-b inhibitors: cytotoxicity in HepG2 cells. HepG2 CAGA-GFP viability, ATP luminescence, 18 h. Potency, µM (top dose mostly 46.1 µM), actives largely listed as cytotoxic. actives 0.76% (n = 410,000). AID 588856
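CellTiter-Glo luminescence gave cytotoxicity after 18 hours at 37 degrees C. The cells were HepG2 CAGA-GFP in 1% FBS DMEM, stimulated with 500 pg/mL TGF-beta after compound addition. %Activity was normalised to no-cell wells (complete cell-killing) and DMSO (no toxicity), and curves were fitted and classified.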
HT1080 IDH1KD tx = HT-1080 IDH1 knockdown cell toxicity (counter line) | AID 686971 | Potency, µM (highest dose often 46.1 µM), usual class: cytotoxic | actives 2% (n = 360,000) | HT-1080 IDH1 knockdown viability, ATP luminescence, 48 h
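Knockdown cells (IDH1KD HT-1080) received compounds 2 h after plating at 750 cells/well and were kept 48 h at 37 °C in 5% FBS RPMI. A CellTiter-Glo luminescence read gave % activity for curve fitting.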
Numbers stand for hits; n = inactive; u = inconclusive; x = not tested or not shown; [ ] = another dose, or the depositor's remark. Calls come from the whole dose curve; as a rule, active = well fitted curve in the direction sought with a large enough effect; inconclusive = small, poorly fitted or top-dose-only effect, or another doubt; inactive = no such curve, though single readings can be large; an effect the other way counts as inactive or inconclusive.

SMILES	ATXN viability	ATXN2 expr inh	HT1080NT lethal	TGFb inhibitor	HepG2 tox	HT1080 IDH1KD tx
Cc1ccc(O)c(-c2cc(-c3ccccc3[N+](=O)[O-])[nH]n2)c1	x	n	n	u	n	n
C=Cc1ccc(Cn2c(C(=O)O)c(CNCCc3ccccc3)c3ccc(C)cc32)cc1	22µM	u	x	u	n	x
Cc1ccc2nc(CO)[nH]c2c1	x	x	x	n	n	x
CN1CCN(/N=C/c2ccc(N(c3ccccc3)c3ccccc3)cc2)CC1	x	0.844µM	n	2µM	n	n
FC(F)Sc1ccc(NC(=S)NC2CCCCC2)cc1	u	u	u	11µM	n	u
CCC(C)c1ccc(NC(=S)NC2CCN(Cc3ccccc3)CC2)cc1 (stereo unspecified)	u	u	18µM	10µM	14µM	u
CC(C)CN1CCC(C(=O)NC(c2ccc(F)cc2)c2ccc3ccccc3n2)CC1 (stereo unspecified)	u	n	n	n	n	n
CC(C)Cc1nc2cc(NS(=O)(=O)N(C)C)cc(C(=O)N3CCOCC3)c2n1C	n	x	x	x	x	x
CCC(=O)Nc1ccc2nc(SCCOc3ccc(C)cc3OC)sc2c1	u	n	x	n	n	x
COc1cccc(-c2nc3c(C#N)c[nH]n3c2NC2CCCC2)c1OC	u	n	x	n	n	x
Cc1noc(C)c1COC(=O)c1ccc(F)c(S(=O)(=O)N2CCCCC2)c1	n	x	n	n	n	u
O=c1cc(-c2ccccc2)oc2ccc(Cl)cc12	n	n	n	n	n	u
CC[C@H](C=C[C@@H](C)[C@H]1CC[C@H]2[C@@H]3CC=C4C[C@@H](O)CC[C@]4(C)[C@@H]3CC[C@]12C)C(C)C	x	n	x	x	x	x
CCOc1ccc(N(Cc2ccc(C(=O)O)cc2)S(=O)(=O)c2ccc(C)cc2)cc1	n	n	u	u	n	7.31µM
Cn1c(/C=C/c2ccccc2)nc2ccccc2c1=O	n	n	u	n	n	u
O=c1c2cc(NC(=S)NCCN3CCCCCC3)ccc2nc2n1CCCCC2	n	n	n	n	n	n
COc1ccc(C(=O)/C(=C/O)N=Nc2ccc(F)cc2)cc1	22µM	u	u	u	n	u
COc1cc(C(=O)Nc2nnc(-c3sccc3C)s2)cc(OC)c1OC	u	n	u	n	n	15µM
COc1ccc(Nc2cc(C)nc3ccc(C)cc23)cc1	u	x	n	n	n	n
Cc1cccc(C(=O)N2CCc3cc(CNC(=O)c4ccc(Br)o4)ccc32)c1	x	x	x	u	n	x
CCCN1CCN(CCCNC(=O)c2ccc3c(c2)sc2nc(-c4ccc(OC)cc4)cn23)CC1	x	x	x	n	n	x
COc1ccc(OC)c(C2CC(=O)c3c([nH]c(C(=O)OCc4ccc(C)cc4)c3C)C2)c1 (stereo unspecified)	x	x	x	n	n	x
O=C(/C(=C/O)N=Nc1cccc(C(F)(F)F)c1)c1ccccc1	n	u	u	u	n	n
COc1ccc(N2C(=O)C(Cl)=C(Oc3cccc(OC)c3)C2=O)cc1	n	n[11.3 µM]	18µM	n	n	21µM
COc1ccc(Cl)cc1Nc1sc(C(=O)c2ccccc2)c(N)c1C(=O)Nc1ccccc1	u	n	x	16µM	n	x
SMILES	ATXN viability	ATXN2 expr inh	HT1080NT lethal	TGFb inhibitor	HepG2 tox	HT1080 IDH1KD tx
CC1CN(C(=O)N2CCC(C(=O)NCCCc3ccccc3)CC2)c2cc(Cl)ccc2O1 (stereo unspecified)	x	x	x	14.1µM	n	x
COc1ccc(S(=O)(=O)N2c3ccccc3OCC2C)cc1 (stereo unspecified)	u	u	0.65µM	u	n	0.65µM
COC(=O)COc1cccc2c(=O)n(CC(=O)NCc3ccc(F)cc3)ccc12	u	n	u	n	n	3.7µM
CCCCN(CC)CCCNC(=O)C1CCN(c2ncnc3c2sc2cccc(F)c23)CC1	n	n	21µM	u	n	21µM
Cc1ncoc1C(=O)N1CCOc2ccc(CN3CCN(c4ccccn4)CC3)cc2C1	n	x	x	x	x	x
C/C(=N\NC(=O)c1ccc(Cl)c(Cl)c1)c1ccccn1	u	u	u	u	n	1.8µM
NC(CO)c1csc(NC(=O)Nc2cccc(Cl)c2)n1 (stereo unspecified)	n	n	n	n	n	n
Cc1ccc(C)c2sc(N3CCN(C(=O)c4ccco4)CC3)nc12	n	u	x	10µM	n	x
CCOC(=O)c1ccc(NC(=O)Cn2ncc(Cl)c(Cl)c2=O)cc1	u	u	16µM	u	16µM	4.6µM
COc1cc(=O)n2c(c1C(=O)NCc1ccsc1)CCN(Cc1nc3ccccc3[nH]1)CC2	n	x	x	x	x	x
COc1ccc2c(c1)-c1nc(-n3ncc(C(=O)N(C)CC4CCCN(C)C4)c3C3CC3)ncc1CC2 (stereo unspecified)	n	x	x	x	x	x
CCCCN1CCc2c1nc1ccc(Br)cc1c2N	x	u	u	u	16µM	u
Cc1cccc(C(=O)NNc2ncnc3c2cnn3-c2ccc(C)c(Cl)c2)c1	n	n	x	n	n	x
CCOC(=O)c1ccc(OCCN2C[C@H](O)[C@@H](O)[C@H](O)[C@H]2CO)cc1	n	n	x	x	x	x
Cc1ccc(N/N=C(\Cc2nc3ccccc3[nH]2)c2ccccc2)cc1	u	n	1.3µM	u	n	0.92µM
COc1ccc(C(=O)C2CCCN(Cc3c(F)ccc(F)c3F)C2)c(OC)c1 (stereo unspecified)	n	n	n	n	n	n
C=CCOc1ccc2nc(NC(=O)OC)[nH]c2c1	u	n	u	n	n	1.8µM
CN(C)c1ccc(N=Nc2ccc(S(N)(=O)=O)cc2)cc1	n	n	n	n	n	n
COc1cc(CNC(C)C23CC4CC(CC(C4)C2)C3)ccc1OCC(=O)NC(C)(C)C (stereo unspecified)	u	n	u	u	n	23.1µM
O=C(Nc1ccc(Cl)cc1)c1cc(S(=O)(=O)NC2CCCCCC2)ccc1F	x	x	x	8.9µM	n	x
Cc1ccc(NC(=O)Nc2cccc([N+](=O)[O-])c2)cc1F	n	n	15µM	u	n	12µM
COc1cc(-c2ccc(C)cc2)cc2c1OCCN(C(=O)CCn1ccc(C)n1)C2	n	x	x	x	x	x
O=C1NC[C@H](Cc2ccccc2)N(C[C@H]2CCCN2C[C@H](Cc2ccccc2)N2C[C@H](Cc3ccccc3)N(CC3CCCCC3)C(=O)C2=O)C1=O	17.8µM	u	u	u	7.08µM	u
COC(=O)C1=CN(c2ccc(F)cc2)C(N)=C(C#N)C1c1ccc(-c2ccccc2)cc1 (stereo unspecified)	x	x	10µM	x	x	10µM
O=C(NCc1nnc2n1CCN(C(=O)/C=C/c1ccccc1)CC2)c1cccc(F)c1	n	x	x	x	x	x
COc1ccc(CNc2ccc3c(c2)ncn3C)cc1OC	n	n	16.4µM	n	n	16.4µM
O=[N+]([O-])c1ccc(-c2ccc(/C=N/Nc3nc(NCc4ccccc4)nc(N4CCOCC4)n3)o2)cc1	n	n	18µM	n	n	16µM
COc1ccc(-c2nc(CSCC(=O)N3CCN(c4cccc(C)c4C)CC3)c(C)o2)cc1OC	32µM	u	x	n	n	x
CCCN(Cc1cccs1)C(=O)Nc1ccc(Br)c(C)c1	x	x	x	11µM	n	x
